The term cell viability denotes a read-out of living cells in per cent, often relative to untreated cells.

Data on 9 molecules can be found in the supplement of paper PMC10981050.

Molecules are shown by their SMILES. Where “and” joins values, the source holds several entries; their conditions need not be identical. Identical values can stand only once. Counter-ions that a name gives are not always drawn.

Common to all, as to test: cell viability relative to vehicle control; higher = less cytotoxic
Common to all, as to conditions: 10 µM

The test system of one test is K562. The method, boiled down:
(§1)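 CRISPR-edited SRSF2 P95 mutant and isogenic wild-type clones of four leukaemia lines were screened against Selleck bioactive, kinase and epigenetic probe libraries, with identity-inconsistent compounds removed. Compounds were acoustically dispensed into 384-well plates at a single 10 µM dose, with 2000 cells in 50 µL medium per well. After 48 h, supernatant was removed and CellTiter-Glo luminescence was read. Viability was expressed as percent of the on-plate DMSO vehicle control, analysed in Genedata Screener.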

A further test concerns MARIMO. In short, it runs like this: as §1
In another test the test system is MOLM14. The method, boiled down: as §1
The next test relates to OCI-AML2. The method, boiled down: as §1

Regarding `C[C@H]1CC[C@]2(NC1)O[C@H]1C[C@H]3[C@@H]4CC[C@H]5C[C@@H](O)CC[C@]5(C)[C@H]4CC[C@]3(C)[C@H]1[C@@H]2C` [Tomatidine], the cell viability in the test on K562 (SRSF2 genotype: SRSF2 P95H/wt) was 92.3% and 92%; in the test on K562 (SRSF2 genotype: SRSF2 wt/wt) it was 90.7%; with MARIMO (SRSF2 genotype: SRSF2 P95H/wt), 86.8%; in the test with MARIMO (SRSF2 genotype: SRSF2 wt/wt) it was 94.8%; in the test with MOLM14 (SRSF2 genotype: SRSF2 P95H/wt) it was 90.7%; in the test with MOLM14 (SRSF2 genotype: SRSF2 wt/wt), 93.3%. Besides, the cell viability in the test on OCI-AML2 (SRSF2 genotype: P95H/wt) was determined as 96.5%; in the test with OCI-AML2 (SRSF2 genotype: wt/wt), 93.5%.
For `CC(C)(C)c1cc(C=C(C#N)C#N)cc(C(C)(C)C)c1O` [Tyrphostin 9 (SF 6847)], the cell viability in the test on K562 (SRSF2 genotype: SRSF2 P95H/wt) was 14.4% and 18.5%; in the test with K562 (SRSF2 genotype: SRSF2 wt/wt), 18.5%; in the test on MARIMO (SRSF2 genotype: SRSF2 P95H/wt), 23.8%; in the test with MARIMO (SRSF2 genotype: SRSF2 wt/wt), 23.8%; with MOLM14 (SRSF2 genotype: SRSF2 P95H/wt), 17.7%; in the test on MOLM14 (SRSF2 genotype: SRSF2 wt/wt), 12.2%. Besides, the cell viability in the test with OCI-AML2 (SRSF2 genotype: P95H/wt) came out at 5.2%; in the test with OCI-AML2 (SRSF2 genotype: wt/wt) it was 11.5%.
For the molecule `O=C(O)C(=O)CBr` [Bromopyruvic acid], the cell viability in the test with K562 (SRSF2 genotype: SRSF2 P95H/wt) was 99.8% and 89.6%; in the test with K562 (SRSF2 genotype: SRSF2 wt/wt) it was 90.3%; in the test with MARIMO (SRSF2 genotype: SRSF2 P95H/wt) it was 90%; in the test with MARIMO (SRSF2 genotype: SRSF2 wt/wt), 97.8%; with MOLM14 (SRSF2 genotype: SRSF2 P95H/wt) it was 91.6%; with MOLM14 (SRSF2 genotype: SRSF2 wt/wt), 94.7%. Moreover, the results for the cell viability in the test on OCI-AML2 (SRSF2 genotype: P95H/wt) and with OCI-AML2 (SRSF2 genotype: wt/wt) were 94.7% and 93.9%, respectively.
On to `C=C(C)[C@H]1Cc2c(ccc3c2O[C@@H]2COc4cc(OC)c(OC)cc4[C@@H]2C3=O)O1` [Rotenone (Barbasco)], for which the cell viability in the test with K562 (SRSF2 genotype: SRSF2 P95H/wt) was 12.8% and 22.4%; with K562 (SRSF2 genotype: SRSF2 wt/wt) it was 23.4%; in the test with MARIMO (SRSF2 genotype: SRSF2 P95H/wt), 5.86%; with MARIMO (SRSF2 genotype: SRSF2 wt/wt), 10.5%; in the test on MOLM14 (SRSF2 genotype: SRSF2 P95H/wt), 15.6%; in the test with MOLM14 (SRSF2 genotype: SRSF2 wt/wt) it was 3.2%. The cell viability in the test with OCI-AML2 (SRSF2 genotype: P95H/wt) is 9.69%; in the test on OCI-AML2 (SRSF2 genotype: wt/wt), 13.8%.
Take `O=S(=O)(F)Cc1ccccc1` [PMSF (Phenylmethylsulfonyl Fluoride)]: the cell viability is 95.7% and 94.9% with K562 (SRSF2 genotype: SRSF2 P95H/wt); 97% in the test with K562 (SRSF2 genotype: SRSF2 wt/wt); 100% in the test with MARIMO (SRSF2 genotype: SRSF2 P95H/wt); 99.5% in the test with MARIMO (SRSF2 genotype: SRSF2 wt/wt); 99.3% in the test on MOLM14 (SRSF2 genotype: SRSF2 P95H/wt); 102% in the test on MOLM14 (SRSF2 genotype: SRSF2 wt/wt). Besides, the cell viability in the test on OCI-AML2 (SRSF2 genotype: P95H/wt) came out at 102%; with OCI-AML2 (SRSF2 genotype: wt/wt), 96.1%.
As for `COc1ccc2c(c1)[nH]c1c(C)nccc12` [Harmine hydrochloride], the cell viability in the test on K562 (SRSF2 genotype: SRSF2 P95H/wt) was 88.3% and 94.7%; in the test with K562 (SRSF2 genotype: SRSF2 wt/wt), 92.7%; with MARIMO (SRSF2 genotype: SRSF2 P95H/wt) it was 79.5%; with MARIMO (SRSF2 genotype: SRSF2 wt/wt), 87.7%; with MOLM14 (SRSF2 genotype: SRSF2 P95H/wt) it was 54.3%; with MOLM14 (SRSF2 genotype: SRSF2 wt/wt), 66.8%. In addition, the cell viability worked out at 38.1% in the test with OCI-AML2 (SRSF2 genotype: P95H/wt) and 49.9% in the test with OCI-AML2 (SRSF2 genotype: wt/wt).
For the molecule `CCN1CC2(OC(=O)c3ccccc3NC(C)=O)CCC(OC)C34C1C(CC23)C1(O)CC(OC)C2CC4C1(O)C2OC` (configuration not stated) [Lappaconite Hydrobromide], the cell viability in the test on K562 (SRSF2 genotype: SRSF2 P95H/wt) is 102% and 86.3%; in the test with K562 (SRSF2 genotype: SRSF2 wt/wt), 88.2%; in the test with MARIMO (SRSF2 genotype: SRSF2 P95H/wt), 86.7%; with MARIMO (SRSF2 genotype: SRSF2 wt/wt), 96.2%; in the test with MOLM14 (SRSF2 genotype: SRSF2 P95H/wt) it was 89.6%; in the test on MOLM14 (SRSF2 genotype: SRSF2 wt/wt) it was 96.4%. Besides, the values for the cell viability in the test with OCI-AML2 (SRSF2 genotype: P95H/wt) and with OCI-AML2 (SRSF2 genotype: wt/wt) were 97.3% and 87.2%, respectively.
As to `C[C@@]12C[C@@H](c3ccoc3)OC(=O)[C@@H]1CC[C@]1(C)[C@H]2[C@@H]2C=C[C@@]1(O)C(=O)O2` [Columbin], the cell viability is 104% and 96.4% in the test with K562 (SRSF2 genotype: SRSF2 P95H/wt); 102% with K562 (SRSF2 genotype: SRSF2 wt/wt); 99% with MARIMO (SRSF2 genotype: SRSF2 P95H/wt); 106% with MARIMO (SRSF2 genotype: SRSF2 wt/wt); 108% in the test on MOLM14 (SRSF2 genotype: SRSF2 P95H/wt); 100% in the test on MOLM14 (SRSF2 genotype: SRSF2 wt/wt). Further, the cell viability turned out to be 104% in the test on OCI-AML2 (SRSF2 genotype: P95H/wt) and 103% in the test with OCI-AML2 (SRSF2 genotype: wt/wt).
Regarding `NC(=O)CN1CC(c2ccccc2)CC1=O` (configuration not stated) [Phenylpiracetam], the cell viability in the test on K562 (SRSF2 genotype: SRSF2 P95H/wt) is 94.8% and 94.3%; in the test on K562 (SRSF2 genotype: SRSF2 wt/wt) it was 97.6%; in the test with MARIMO (SRSF2 genotype: SRSF2 P95H/wt), 102%; with MARIMO (SRSF2 genotype: SRSF2 wt/wt), 96.9%; in the test on MOLM14 (SRSF2 genotype: SRSF2 P95H/wt), 99.8%; in the test with MOLM14 (SRSF2 genotype: SRSF2 wt/wt) it was 98.1%. Besides, the cell viability in the test on OCI-AML2 (SRSF2 genotype: P95H/wt) is 101%; with OCI-AML2 (SRSF2 genotype: wt/wt), 103%.
